A selection: hits, their analogues and other compounds. The true share with any hit is near 12%.
G9a inh: inhibitors of human histone lysine methyltransferase G9a; hit rate 8.8% among 350,000; G9a H3K9 monomethylation, AlphaScreen, 2 h; Potency, µM (doses to about 102 µM), inactives show at the top dose activity, negative = inhibition, most hits filed as inhibitors; further: on the % scale 0 is the no-effect control and ±100 the full control effect; nearly all actives have a fitted effect of over 75% in size
Target sequence (Q96KQ7 913-1193 limits assumed): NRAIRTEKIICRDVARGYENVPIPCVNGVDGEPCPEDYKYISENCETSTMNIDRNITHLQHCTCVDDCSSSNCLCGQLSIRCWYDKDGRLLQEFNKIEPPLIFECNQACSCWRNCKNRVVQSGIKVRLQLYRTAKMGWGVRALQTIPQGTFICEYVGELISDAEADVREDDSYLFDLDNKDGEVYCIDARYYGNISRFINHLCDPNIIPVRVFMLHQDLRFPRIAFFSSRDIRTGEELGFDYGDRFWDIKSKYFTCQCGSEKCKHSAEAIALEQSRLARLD
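G9a (20 nM) was preincubated 15 min with compound, then reacted 2 h at room temperature with 500 nM biotin-H3K9 peptide and 20 µM SAM. Monomethyl-H3K9 detected by AlphaScreen using anti-H3K9me1 antibody.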
BAZ2B block: blocks human BAZ2B; Q9UIF8; AlphaScreen BAZ2B-H3K14Ac peptide displacement; Potency, µM (series often up to 114 µM), without a hit: top-dose activity change, negative = inhibition, most hits filed as inhibitors; hit rate 4.4% among 360,000; further: on the % scale 0 is the no-effect control and ±100 the full control effect; nearly all actives have a fitted effect of over 60% in size
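AlphaScreen displacement: compounds (up to 110uM) incubated 30 min at room temperature with a preformed 50 nM BAZ2B/50 nM biotinylated H3K14Ac peptide complex in PBS pH 7.4 with Tween-20. Donor and acceptor beads at 10 ug/mL final added, 20 min light-protected before reading.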
HP1b binding inh: HP1-beta chromodomain-methylated histone interaction inhibition | AlphaScreen HP1-beta / biotin-H3K9me3 peptide binding | hit rate 0.56% among 390,000 | AID 540317 | Potency, µM (series often up to 114 µM), inactives show at the top dose activity change, negative = inhibition, hits mostly inhibitors; further: nearly all actives have a fitted effect of over 70% in size
Target sequence (P83916 whole entry, looked up): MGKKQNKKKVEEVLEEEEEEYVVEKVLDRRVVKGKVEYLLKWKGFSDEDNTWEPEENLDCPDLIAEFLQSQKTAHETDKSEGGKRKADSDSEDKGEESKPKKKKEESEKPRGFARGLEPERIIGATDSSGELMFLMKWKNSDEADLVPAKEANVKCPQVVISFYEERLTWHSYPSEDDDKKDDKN
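Compound inhibition of the preformed complex between 50 nM HP1-beta and 50 nM biotinylated H3K9me3 peptide was read by AlphaScreen. Buffer was PBS pH 7.4 with 0.01% Tween-20. Incubations ran 30 min at room temperature, with 10 ug/mL donor/acceptor beads.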
JMJD2A Tudor inh: blocks the human JMJD2A Tudor domain. O75164. AlphaScreen JMJD2A-Tudor / H3K4me3 peptide binding. Potency, µM (doses to about 114 µM), for the others: at the highest dose activity change, negative = inhibition, actives largely listed as inhibitors. hit rate 4.4% among 390,000. AID 504339; further: on the % scale 0 is the no-effect control and ±100 the full control effect; nearly all actives have a fitted effect of over 50% in size
Sfp inh: blocks B. subtilis Sfp PPTase activity | Q9F4F7 | Biochemical Sfp PPTase activity, qHTS | Potency, µM, without a hit: largest response in the series, negative = inhibition, most hits filed as inhibitors | hit rate 3.5% among 310,000 | AID 1490;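 further: the enzyme is Sfp with the accession as filed and its product quenches rhodamine fluorescence; 0% = enzyme reaction without inhibitor and -100% = no enzyme wells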
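Fluorescence-quenching assay: 15 nM Sfp-PPTase preincubated 15 min at room temperature with compound, then 5 uM rhodamine-CoA and 12.5 uM BHQ-2-labelled YbbR peptide added. Fluorescence (ex 525/em 598 nm) read at start and after 30 min; difference gives rate.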
L3MBTL1 block: inhibitors of human L3MBTL1; AlphaScreen L3MBTL1–H3K9me1 peptide binding; Q9Y468; Potency, µM (titrated, usually from 57.1 µM), inactives show top-dose activity, negative = inhibition, most hits filed as inhibitors; hit rate 0.66% among 230,000; further: on the % scale 0 is the no-effect control and ±100 the full control effect; nearly all actives have a fitted effect of over 60% in size
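L3MBTL1 50 nM + b-AHA-H3(1-15)K9me1 75 nM, 30 min RT; compound added, 30 min RT; streptavidin donor/Ni-chelate acceptor beads 10 ug/mL each final, 30 min RT dark; AlphaScreen read.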
Numbers without * were called inactive; ? = inconclusive; . = not tested or not shown; [ ] = remark or other dose. The call rests on the fitted dose curve; in most records, active means well fitted curve in the direction sought with a large enough effect; inconclusive means small, poorly fitted or top-dose-only effect, or another doubt; inactive means no such curve, though single readings can be large; an effect the other way counts as inactive or inconclusive. Potency means the concentration at half of the fitted maximal effect.

SMILES	G9a inh	BAZ2B block	HP1b binding inh	JMJD2A Tudor inh	Sfp inh	L3MBTL1 block
COc1cccc(C(C2=C(O)CC(C)(C)CC2=O)C2C(=O)CC(C)(C)CC2=O)c1 (stereo not given)	45µM*	1%	43%	-15%	-17%	8%
N#Cc1c(NC(=O)CSc2nc(N)cc(=O)[nH]2)sc2c1CCCC2	.	?	2%	-20%	-24%	-8%
O=C(NCCC1=CCCCC1)C(=O)NCc1ccccc1	-43%[59 µM]	8%	30%	-14%	9%	-17%
CCc1ccc2oc(-c3ccc(OC)cc3)cc(=Nc3c(C)n(C)n(-c4ccccc4)c3=O)c2c1	25µM*	40µM*	?	?	79µM*	.
Cc1ccc(CNC(=O)CSc2nc3ccccc3c3nc(C)nn23)cc1	5%	-26%	.	.	4%	-1%
O=C(/C=C/c1cn(CC(O)CN2CCCCCC2)c2ccccc12)c1ccccc1 (stereo not given)	?	?	4%	?	.	.
CC(Oc1ccc(F)cc1)C(=O)Nc1nc(-c2ccccn2)cs1 (stereo not given)	?	45µM*	7%	35µM*	.	?
O=C(Nc1cc(S(=O)(=O)N2CCOCC2)ccc1N1CCCCC1)c1ccccc1	-14%[59 µM]	-1%	22%	-21%	.	5%
Clc1ccccc1-c1ccc(/C=N/n2cnnc2)o1	-19%	4%	30%	-17%	5%	-3%
O=C(O)c1cc(N(Cc2ccccc2O)Cc2cc(O)ccc2O)ccc1O	2.2µM*	.	.	.	18µM*	.
N#C/C(=N\Nc1cc(Cl)cc(Cl)c1)c1nnc2n1CCCCC2	-15%[59 µM]	?	2%	?	?	-6%
CCCC1(C(=O)OCC)NC(c2ccc(N(C)C)cc2)C2C(=O)N(c3ccc(OCC)cc3)C(=O)C21 (stereo not given)	50µM*	?	-26%	?	14%	-3%
CC1CCN(c2ccc(C(=O)O)cc2N)CC1	79µM*	50µM*	6%	-25%	10%	-3%
NC1=NN=C(c2ccc3c(c2)OCCO3)CS1	?	-21%	-5%	-26%	79µM*	.
CC(C)(C)OC(=O)NCCc1nnc(SCC(=O)Nc2ccc(Br)cc2)o1	.	-1%	10%	-13%	7%	1%
CCOC(=O)c1nc(NNC(=O)c2ccc([N+](=O)[O-])cc2)sc1C	45µM*	?	-13%	?	8%	-3%
Cc1ccc2nc(NC(=O)CSc3nccn3Cc3ccc(Cl)cc3)sc2c1	0%[59 µM]	-13%	-21%[57 µM]	-25%	.	.
O=[S+]([O-])([O-])c1ccc2c(c1)cc([S+](=O)([O-])[O-])c1nn(-c3ccc(/C=C/c4ccc(-n5nc6c([S+](=O)([O-])[O-])cc7cc([S+](=O)([O-])[O-])ccc7c6n5)cc4[S+](=O)([O-])[O-])c([S+](=O)([O-])[O-])c3)nc12	.	.	-22%	56µM*	.	.
COCCOCC(O)CN1CCN(c2ccc(C)cc2)CC1 (stereo not given)	4.5µM*	.	-38%	?	79µM*	-7%
O=C1NC(=S)S/C1=C\c1coc2ccccc2c1=O	50µM*	?	33%	?	2%	2%
COc1ccc(/C=N/c2oc(-c3ccccc3)cc2C#N)cc1OC	?	?	?	?	79µM*	-12%
CN(C)c1cccc(C(=O)N/N=C/c2ccccc2F)c1	-35%	-33%	-6%	-19%	5%	-18%
COc1ccc(CCNC(=O)c2cccc(S(=O)(=O)N3CCc4ccccc4C3)c2)cc1	3%[12.7 µM]	8%	23%	-12%	.	2%
O=c1c(CCc2ccccc2)nc2cnc(Oc3cccc(Cl)c3)nc2n1C[C@H]1CCCO1	-5%[12.7 µM]	.	.	.	20%	.
CCOC(=O)c1ccccc1NC(=O)C1CC(=O)N(C(C)(C)C)C1 (stereo not given)	25%	1%	18%	?	18%	0%
SMILES	G9a inh	BAZ2B block	HP1b binding inh	JMJD2A Tudor inh	Sfp inh	L3MBTL1 block
O=S(=O)(NNc1ncc(C(F)(F)F)cc1Cl)c1ccccc1	?	-8%	?	0.71µM*	.	-7%
C=CCNC(=S)NCCCCC1NC(=S)N(CC=C)C1=O (stereo not given)	-3%[59 µM]	9%	9%	-19%	4%	9%
Cc1cccc(NS(=O)(=O)c2ccc3c(c2)CCN3C(=O)C2CC2)c1C	-9%[59 µM]	.	11%	-21%	.	.
NS(=O)(=O)c1ccc(N=NN2CCCCC2)cc1	?	0%	9%	-17%	3%	5%
O=C1NC2=C(CCc3ccccc32)C(c2ccccc2)N1 (stereo not given)	45µM*	-3%	45%	-17%	8%	4%
COc1cccc(CNC(=O)C2CCN(S(=O)(=O)c3ccc4c(c3)CCCN4C(C)=O)CC2)c1	3%[59 µM]	2%	30%[57 µM]	-6%	.	.
COc1ccc(C(=O)/C=C(\C)Nc2ccc3c(c2)OCO3)cc1	71µM*	50µM*	?	28µM*	-30%	-7%
O=C1C(=O)N(CCN2CCOCC2)C(c2ccccc2F)/C1=C(\O)c1ccc(S(=O)(=O)N2CCOCC2)cc1 (stereo not given)	50µM*	-23%	10%	-15%	-3%	.
C[C@H]1Cc2c(-c3ccccc3)nc3c(c2CO1)CN(C(=O)c1ccco1)CC3	.	.	.	.	8%	.
COc1cc(/C=C2\SC(=S)N(CC(=O)O)C2=O)ccc1OC(=O)c1ccco1	?	-28%	-7%	-17%	-16%	.
Cc1nc2ccccc2c2ncccc12	-7%	9%	52%	6%	2%	.
CC(C)=NNc1nc2c(c(=O)[nH]c(=O)n2C)n1CCc1ccccc1	45µM*	?	?	-33%	?	-10%
COc1cccc(NC(=O)CN(C)C(=O)c2cc3c(s2)CCC3)c1	19%[0.501 µM]	56µM*	-7%	?	.	8.9µM*
CCc1ccccc1NC(=O)N1CCCn2nc(C)cc21	4%[59 µM]	-2%	36%	7%	.	.
COC(=O)c1ccccc1S(=O)(=O)N1CCC(C(=O)OCc2cccc(OC)c2OC)CC1	2%	32%	25%	-5%	.	-8%
C=CCn1c(-c2cc(-c3ccccc3)sc2N)n[nH]c1=S	.	-13%	26%	-28%	79µM*	-8%
O=C1C(Cl)=C(NCc2cccnc2)C(=O)c2ccccc21	?	50µM*	-8%	-36%	-11%	.
COc1ccc(-c2cnnc(N/N=C/c3ccc(C)o3)n2)cc1	22%	-3%	-21%	14µM*	23%	-7%
CC(C)Cc1nn2c(=O)cc(COC(=O)c3cccc(NC(=O)c4cccs4)c3)nc2s1	-3%[12.7 µM]	-10%	30%	-8%	.	.
COc1ccc2c(c1)c(C(=O)CN1CCc3ccccc3C1)c(C)n2C	45µM*	-5%	26%	?	4%	-2%
CS/C(=N\S(=O)(=O)c1ccc(N)cc1)NS(=O)(=O)c1cccs1	?	-2%	14%	89µM*	19%	5%

High-throughput results: PubChem, National Center for Advancing Translational Sciences (NCATS)
